The record followed here is PubChem BioAssay (NCATS).

Assay [1] is described as follows: Cell Viability - Jurkat (AID 426;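 active means dose-dependent loss of cell ATP signal giving a full or clear fitted curve, ranked by lower potency value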;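 further: potency means the concentration at half of the fitted maximal effect; cells exposed to compound for 40 hours at 37 °C before ATP read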). The note with it: qHTS. Put shortly: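 Cells of the human T-cell leukemia line Jurkat (E6-1) are seeded at 5000 per well, treated with compound across a concentration range for 40 hours at 37 °C, then lysed with CellTiter-Glo; luminescence reports ATP.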
On the technique in general: Quantitative high-throughput screening tests each substance at several concentrations.

Assay [2] in a line: Cell Viability - N2a (AID 540).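 Further: cells exposed to compound for 40 h at 37 °C; plate controls were DMSO alone for no effect and tamoxifen control for full effect; nearly all actives have a fitted effect of over 45% in size.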 The note with it: N2a mouse neuroblastoma cell viability; activity change, negative = cytotoxicity: at 92.2 µM (top of the series). Put shortly: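 Cytotoxicity was scored as loss of cellular ATP in N2a cells, a mouse neuroblastoma line. Compounds are applied in a qHTS concentration series for 40 hr at 37 °C.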
The nature of assay [3]: Cellular Toxicity (caspase-3) HepG2 (AID 654).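 Further: cells exposed to compound for 16 hours before reading; 0% = DMSO alone and 100% = caspase signal from 100 µM tamoxifen.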 The note with it: HepG2 caspase-3 activation, luminescence, 0% = DMSO only, 100% = tamoxifen; series mostly up to 92.2 µM. The method, boiled down:
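Caspase 3/7 activation in HepG2 is measured as rising luminescence after a 16 hr treatment at 37 °C. Values are scaled between DMSO basal and 100 uM tamoxifen, and AC50 is fitted with the Hill equation.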

A short description of assay [4]: MultiTox-Fluor Cytotoxicity Assay - LYMP1-002 - Dead Cells (AID 960).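 Further: 0% = DMSO and 100% = tetraoctylammonium bromide; nearly all actives have a fitted effect of over 60% in size.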 The note with it: LYMP1-002 lymphoblastoid cells, dead-cell protease fluorescence; series mostly up to 46.1 µM. Put shortly: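 Cells were plated, rested 5 hr, then treated with compound dilution series for 16 hr at 37 C. After adding substrate reagent and 60 min at room temperature, dead-cell protease fluorescence gave concentration-response curves fitted by the Hill equation.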

A short description of assay [5]: Cell Viability - LYMP2-005 (AID 967).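 Further: plate controls were DMSO only for no effect and 92 µM tetraoctylammonium bromide control for full effect.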 The note with it: LYMP2-005 lymphoblastoid cell viability; series mostly up to 92.2 µM. Put shortly: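 CellTiter-Glo luminescence (cellular ATP) read-out; LYMP2-005 lymphoblastoid cells, 2500/well, 5 h pre-incubation, then 24 h compound exposure at 37 C in complete medium. Tetraoctylammonium bromide positive control; AC50 by standard Hill fit.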

Assay [6] in a line: Cell Viability - LYMP2-009 (AID 968).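 Further: 0% = DMSO alone and the full-kill end = tetraoctylammonium bromide at 92 µM; nearly all actives have a fitted effect of over 55% in size.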 The note with it: LYMP2-009 lymphoblastoid cell viability; series mostly up to 92.2 µM.
A short description of assay [7]: Cell Viability - LYMP2-012 (AID 982).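 Further: cellular ATP by luciferase luminescence where a drop means cytotoxicity; cells exposed to compound for one day before reading; 0% = DMSO only and full loss = 92 µM tetraoctylammonium bromide; nearly all actives have a fitted effect of over 55% in size.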 The note with it: LYMP2-012 lymphoblastoid cell viability qHTS; series mostly up to 92.2 µM.
Assay [8] can be described thus: Cell Viability - LYMP2-024 (AID 988).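 Further: plate controls were DMSO only for no effect and 92 µM tetraoctylammonium bromide for full effect; nearly all actives have a fitted effect of over 60% in size.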 The note with it: LYMP2-024 lymphoblastoid cell viability; series mostly up to 92.2 µM. The method, boiled down: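 qHTS cytotoxicity, human lymphoblastoid line, complete medium; 24 h cpd treatment, 37 C; CellTiter-Glo ATP luminescence readout; tetraoctylammonium bromide positive control; AC50 via Hill fit.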
The target of assay [9] is Vitamin D3 receptor (Homo sapiens) (UniProt P11473). In words: qHTS assay for small molecule antagonists of vitamin D receptor signaling (AID 588541; calls by dose curve;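 further: receptor activated by calcitriol during compound treatment; on the % scale 0 is the no-effect control and ±100 the full control effect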). The note with it: HEK293T VDR-UAS-bla, beta-lactamase ratio, antagonist mode; series mostly up to 76.7 µM. Put shortly:
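VDR-UAS-bla HEK293T cells (2000/well, 2% charcoal-stripped FBS) were treated with titrated compounds plus 1-alpha,25-dihydroxyvitamin D3 (50 nM or 3 nM final) for 16 h at 37 C. CCF4 beta-lactamase fluorescence was read; Hill fits gave IC50.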

Assay [10] concerns the target Thyroid hormone receptor beta (Homo sapiens) (UniProt P10828). Put plainly: qHTS assay for small molecule agonists of thyroid hormone receptor beta signaling (AID 588545; calls by dose curve;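 further: 0% = DMSO only and 100% = 10 nM T3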). The note with it: TR-UAS-bla GripTite HEK 293, beta-lactamase ratio, agonist mode, 18 h; series mostly up to 76.7 µM. The method, boiled down:
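Efficacy and EC50 values derive from Hill fits of qHTS titration data, normalized to 10 nM T3 and DMSO-only wells. HEK 293 reporter cells were stimulated for 18 hrs at 37 C, with beta-lactamase activity measured by CCF4 fluorescence.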

The nature of assay [11]: qHTS assay for small molecule antagonists of retinoid X receptor alpha signaling (AID 588546; active means well fitted inhibition curve with a large enough effect in the signal ratio, with a control signal flat, not every such curve was filed as active; the % refers to the signal ratio;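 further: cells stimulated with 9-cis-retinoic acid as agonist; on the % scale 0 is the no-effect control and ±100 the full control effect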). The note with it: HEK293T RXRa-UAS-bla, beta-lactamase ratio, antagonist mode; measured here: W530 green channel, cytotoxicity proxy. Put shortly:
(§1)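 Beta-lactamase reporter inhibition, read as CCF4 fluorescence ratio (ex 405, em 460/530 nm) after 2 h at RT. HEK293T UAS-bla cells, 2500/well, were stimulated with 9-cis-RA at 500 or 100 nM final alongside test compound for 18 h at 37 C.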

In assay [12] the target is Retinoic acid receptor RXR-alpha (Homo sapiens) (UniProt P19793). The assay is described as above. The note with it: HEK293T RXRa-UAS-bla, beta-lactamase ratio, antagonist mode. Put shortly: as §1
Retinoic acid receptor RXR-alpha (Homo sapiens), sequence (P19793 whole entry, looked up): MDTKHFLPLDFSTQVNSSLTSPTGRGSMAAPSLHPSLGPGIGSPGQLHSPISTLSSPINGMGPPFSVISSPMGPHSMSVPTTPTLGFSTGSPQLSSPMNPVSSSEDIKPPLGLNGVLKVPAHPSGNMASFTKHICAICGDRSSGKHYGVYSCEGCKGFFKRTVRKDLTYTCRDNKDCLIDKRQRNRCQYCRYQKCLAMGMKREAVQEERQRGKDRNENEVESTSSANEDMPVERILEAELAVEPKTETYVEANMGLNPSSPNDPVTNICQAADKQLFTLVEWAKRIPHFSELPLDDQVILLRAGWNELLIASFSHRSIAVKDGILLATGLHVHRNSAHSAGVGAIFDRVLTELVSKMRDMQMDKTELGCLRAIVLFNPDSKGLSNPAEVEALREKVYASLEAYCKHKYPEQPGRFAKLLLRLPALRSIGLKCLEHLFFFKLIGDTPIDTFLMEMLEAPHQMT
Assay [13] has as its target Nuclear receptor ROR-gamma (Homo sapiens) (UniProt P51449). In words: qHTS assay for small molecule antagonists of the retinoid-related orphan receptor gamma (ROR-gamma) signaling pathway (AID 651802).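 Further: CHO cells with doxycycline-induced ROR-gamma expression; on the % scale 0 is the no-effect control and ±100 the full control effect; nearly all actives have a fitted effect of over 60% in size.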 The note with it: ROR-gamma antagonist cell reporter assay; series mostly up to 92.2 µM. The method, boiled down:
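Steps: cells dispensed; compound or DMSO transferred by pin tool; doxycycline added to induce the ROR response element-driven luciferase; plates held 16hr at 37C; ONE-Glo added and luminescence measured.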

Assay [14] in a line: qHTS assay for small molecule antagonists of the retinoid-related orphan receptor gamma (ROR-gamma) signaling pathway - cell viability counter screen (AID 720652; active means well fitted curve in the direction sought with a large enough effect in the repeat runs; an effect the other way counts as inactive or inconclusive;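 further: CHO reporter cells with doxycycline-induced ROR-gamma expression; compound exposure lasted 16 hr before ATP read; on the % scale 0 is the no-effect control and ±100 the full control effect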). The note with it: RORgamma reporter cell line viability counter screen; series mostly up to 92.2 µM. Put shortly:
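Steps: seed CHO cells bearing TET-inducible ROR and ROR response element-luciferase; rest 5 hr at 37 C; add compound, then doxycycline; incubate 16 hr; add CellTiter-Glo and read luminescence as ATP-based viability.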

The nature of assay [15]: qHTS assay for small molecule agonists of the antioxidant response element (ARE) signaling pathway measured by Nrf2-dependant transcriptional activity - cell viability counter screen (AID 720653; active means well fitted curve in the direction sought with a large enough effect in the repeat runs; an effect the other way counts as inactive or inconclusive; further: on the % scale 0 is the no-effect control and ±100 the full control effect). The note with it: ARE-bla HepG2 viability, CellTiter-Glo ATP luminescence, 16 h; stronger effect = lower value. Put shortly: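 ARE-bla HepG2 cells (2,000/well) rested 5 hrs at 37C/5% CO2, then exposed to compounds in DMSO for 16 hrs. Viability was read in the same wells as intracellular ATP by luminescence, 30 min at room temperature after reagent addition.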

A short description of assay [16]: qHTS assay for small molecule activators of the human pregnane X receptor (PXR) signaling pathway (AID 720659; call rule not given here; further: 0% is about no effect). The note with it: DPX-2 HepG2 CYP3A4-luciferase, 24 h; series mostly up to 92.3 µM.
Assay [17] is described as follows: Cellular Toxicity (caspase-3) H-4-II-E (AID 663).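 Further: cells exposed to compound for 16 hr before readout.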 The note with it: H-4-II-E rat hepatoma; Potency: caspase-3 activation; series mostly up to 92.2 µM. The method, boiled down: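 Caspase 3/7 activation measured in H-4-II-E cells in complete culture medium after 16 hr treatment at 37 °C, using luciferase-coupled substrate readout; AC50 values come from Hill-equation fits of normalized concentration-response data.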

The nature of assay [18]: MultiTox-Fluor Cytotoxicity Assay - LYMP1-001 - Live Cells (AID 947).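 Further: 0% = DMSO only and full inhibition = tetraoctylammonium bromide control.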 The note with it: LYMP1-001 lymphoblastoid cells, live-cell protease fluorescence viability; series mostly up to 92.2 µM.
A short description of assay [19]: MultiTox-Fluor Cytotoxicity Assay - LYMP1-003 - Live Cells (AID 962).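 Further: 0% = DMSO only and full loss = 92 µM tetraoctylammonium bromide; cytotoxic hits lower the live-cell protease signal.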 The note with it: LYMP1-003 lymphoblastoid cells, MultiTox-Fluor live-cell protease fluorescence; series mostly up to 92.2 µM. Put shortly:
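Acute cytotoxicity is scored as a drop in live-cell protease activity in human lymphoblastoid LYMP1-003 cells after 16 hr compound exposure at 37 C. AC50 values come from Hill-equation modelling of concentration-response data.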

Assay [20] is described as follows: Cell Viability - LYMP2-018 (AID 985).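 Further: compound exposure lasted 24 hr at 37 °C; plate controls were DMSO only for no effect and tetraoctylammonium bromide at 92 µM for full effect; nearly all actives have a fitted effect of over 50% in size.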 The note with it: LYMP2-018 lymphoblastoid cells, viability (qHTS); series mostly up to 92.2 µM. Put shortly: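 Seed 2500 lymphoblastoid cells per well, incubate 5 hr at 37 C, add compound and incubate 24 hr at 37 C, add CellTiter-Glo, wait 30 min at room temperature, then read luminescence.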

Where “and” joins values, the source holds several entries; their conditions need not be identical. Equal values may be shown once. Results filed as inconclusive are left out. Calls of active or inactive are those of the source. Unless noted, the call rests on the fitted dose curve; in most records, active means well fitted curve in the direction sought with a large enough effect; inconclusive means small, poorly fitted or top-dose-only effect, or another doubt; inactive means no such curve, though single readings can be large; an effect the other way counts as inactive or inconclusive.

Vitamin D3 receptor (Homo sapiens), sequence (P11473 whole entry, looked up): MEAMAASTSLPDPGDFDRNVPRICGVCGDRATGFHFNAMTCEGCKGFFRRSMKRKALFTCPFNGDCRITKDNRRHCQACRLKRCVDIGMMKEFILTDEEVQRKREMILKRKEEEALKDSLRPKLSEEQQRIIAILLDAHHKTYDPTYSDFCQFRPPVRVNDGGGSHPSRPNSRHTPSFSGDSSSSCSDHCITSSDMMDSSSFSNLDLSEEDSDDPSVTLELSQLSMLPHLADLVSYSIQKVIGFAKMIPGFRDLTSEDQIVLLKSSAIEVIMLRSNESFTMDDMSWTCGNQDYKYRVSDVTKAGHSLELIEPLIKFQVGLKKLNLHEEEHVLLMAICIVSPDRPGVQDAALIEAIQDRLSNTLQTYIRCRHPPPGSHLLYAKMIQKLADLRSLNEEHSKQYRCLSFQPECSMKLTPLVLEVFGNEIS
Thyroid hormone receptor beta (Homo sapiens), sequence (P10828 whole entry, looked up): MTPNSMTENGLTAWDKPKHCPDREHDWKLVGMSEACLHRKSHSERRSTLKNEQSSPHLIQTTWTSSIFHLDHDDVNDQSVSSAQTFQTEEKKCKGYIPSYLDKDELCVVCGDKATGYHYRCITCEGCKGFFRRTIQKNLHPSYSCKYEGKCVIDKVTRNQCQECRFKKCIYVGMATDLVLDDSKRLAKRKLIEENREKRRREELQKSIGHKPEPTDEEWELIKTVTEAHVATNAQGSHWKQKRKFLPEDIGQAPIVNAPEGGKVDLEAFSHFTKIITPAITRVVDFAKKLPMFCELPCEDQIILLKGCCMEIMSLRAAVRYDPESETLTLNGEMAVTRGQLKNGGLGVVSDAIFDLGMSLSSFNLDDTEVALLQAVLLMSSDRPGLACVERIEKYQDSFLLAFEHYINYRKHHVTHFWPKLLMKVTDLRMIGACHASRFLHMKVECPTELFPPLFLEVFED
Nuclear receptor ROR-gamma (Homo sapiens), sequence (P51449 whole entry, looked up): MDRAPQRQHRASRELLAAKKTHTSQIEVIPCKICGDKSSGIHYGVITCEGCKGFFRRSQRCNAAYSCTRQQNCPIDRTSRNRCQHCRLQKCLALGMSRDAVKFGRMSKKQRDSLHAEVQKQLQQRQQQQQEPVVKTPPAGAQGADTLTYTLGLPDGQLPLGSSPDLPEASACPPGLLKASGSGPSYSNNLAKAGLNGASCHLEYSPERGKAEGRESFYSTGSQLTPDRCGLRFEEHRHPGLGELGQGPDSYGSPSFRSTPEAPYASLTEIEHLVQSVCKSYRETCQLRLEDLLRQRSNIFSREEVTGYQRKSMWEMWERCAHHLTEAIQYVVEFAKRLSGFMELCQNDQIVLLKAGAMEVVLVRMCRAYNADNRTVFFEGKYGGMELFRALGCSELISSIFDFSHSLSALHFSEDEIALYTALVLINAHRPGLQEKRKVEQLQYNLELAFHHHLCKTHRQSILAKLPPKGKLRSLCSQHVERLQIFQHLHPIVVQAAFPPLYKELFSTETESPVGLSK

Consider `CC(C)(Cl)[N+](=O)[O-]`, for which the Potency in assay [1] is > 92 µM (inactive). The Potency entry in [2], in [4], in assay [5], in [6], in [7] and in assay [8] was “inactive” in each case. The Potency result in assay [10], in assay [13] and in [14] was “inactive” in each case. The compound was called inactive in assay [3], in assay [9] and in assay [16]. The max response was -8.14% in assay [11], 5.8% (inactive) in assay [12] and -1.78% (inactive) in assay [15].

Take `O=C(Cc1ccccc1)OCc1ccccc1`: the Potency in [1] is > 92 µM (inactive). Further, the Potency entry in [2], in [17], in [4], in assay [5], in assay [6] and in assay [7] was “inactive” each time. Further, the Potency result in assay [20], in assay [8], in assay [10], in assay [13] and in assay [14] was “inactive” each time. The compound was classed as inactive in assay [3], in [18], in assay [19], in assay [9] and in assay [16]. Further, the results for the max response in assay [11], in [12] and in assay [15] were 8.24%, -5.19% (inactive) and -10.2% (inactive), respectively.

In the case of `C1CC2OC2CC1C1CO1` (stereo not drawn), the Potency in [1] was > 92 µM (inactive). Moreover, the Potency result in assay [2], in assay [17], in assay [4], in assay [5], in assay [6] and in assay [7] was “inactive” each time. The Potency entry in assay [8], in [10], in assay [13] and in assay [14] was “inactive” in each case. In addition, the outcome in assay [3], in assay [18], in assay [19], in assay [9] and in assay [16] was inactive. Further, the max response in [11] was -7.13% and -27.8%; in [12], 10.1% (inactive) and -3.3% (inactive).

Regarding `CC(C)(OOC(C)(C)c1ccccc1)c1ccccc1`, the Potency in assay [1] is > 92 µM (inactive). For the same compound, the Potency result in [2], in assay [17], in [4], in assay [5], in [7] and in assay [20] was “inactive” each time. For the same compound, the Potency entry in [8], in [10], in assay [13] and in assay [14] was “inactive” throughout. Further, the result in assay [3], in assay [19] and in assay [9] was inactive. Also, the max response in assay [11] was -11%; in assay [12], 4.95% (inactive); in [15], -15.2% (inactive) and -2.58% (inactive).

As to `C=CCc1cc(OC)c2c(c1)OCO2`, the Potency in assay [1] was > 92 µM (inactive). In addition, the Potency result in assay [2], in assay [17], in [4], in assay [5], in [6] and in [7] was “inactive” throughout. For the same compound, the Potency entry in assay [20], in [8], in assay [10], in assay [13] and in [14] was “inactive” in each case. The compound was called inactive in assay [3], in assay [18], in assay [19], in assay [9] and in assay [16]. Also, the figures for the max response in assay [11], in [12] and in assay [15] were -4.92%, 9.86% (inactive) and -2.49% (inactive), respectively.

For `ClCC(Cl)Cl`, in [1], the Potency is > 92 µM (inactive). The Potency result in assay [2], in assay [17], in assay [5], in assay [6], in [7] and in [20] was “inactive” throughout. Besides, the Potency entry in assay [13] and in assay [14] was “inactive” throughout. For the same compound, the compound was classed as inactive in [18], in [19], in assay [9] and in assay [16]. For the same compound, the results for the max response in assay [11], in assay [12] and in assay [15] were 2.25%, 7.8% (inactive) and -5.62% (inactive), respectively.

On to `ClCCOCOCCCl`, for which the Potency in assay [1] was > 92 µM (inactive). In addition, the Potency entry in assay [2], in assay [17], in [4], in assay [5], in [7] and in assay [20] was “inactive” each time. Further, the Potency result in assay [8], in [10], in [13] and in assay [14] was “inactive” throughout. In addition, the result in [3], in assay [18], in assay [19], in assay [9] and in assay [16] was inactive. Also, the max response in assay [11] is -0.61%; in [12], -0.285% (inactive); in assay [15], -12.6% (inactive).

For the compound `CCNCC`, the Potency in assay [1] was > 92 µM (inactive). The Potency entry in assay [2], in assay [17], in assay [4], in assay [5], in [6] and in [7] was “inactive” throughout. Moreover, the Potency result in assay [20], in assay [8], in assay [10], in assay [13] and in [14] was “inactive” in each case. Besides, the outcome in assay [3], in assay [18], in [19], in [9] and in assay [16] was inactive.
